This passage reports inhibition and activation results from PubChem BioAssay.

The target of assay [1] is Sphingosine 1-phosphate receptor 4 (Homo sapiens) (UniProt O95977). The experiment in a line: S1P4 receptor antagonists, human, confirmation, cell-based (AID 1524; in the data active = inhibition above about 30%). Conditions: S1P4-expressing cell line, antagonist mode, reporter read-out; at 4.98 µM; stronger effect = higher value.
The target in assay [2] is Sphingosine 1-phosphate receptor 1 (Homo sapiens) (UniProt P21453). The experiment in a line: S1P1 receptor antagonists, human, counter-screen for S1P4 antagonist project, cell-based (AID 1564; in the data active = inhibition above about 40%;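 also: receptor stimulated with S1P near its EC80; 0% = agonist stimulated wells and 100% = vehicle only wells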). Conditions: cell-based S1P1 antagonist counterscreen, at 4.98 µM, stronger effect = higher value. (Counterscreens check selectivity or assay interference.)
Chain of Sphingosine 1-phosphate receptor 1 (Homo sapiens) (P21453 whole entry, looked up): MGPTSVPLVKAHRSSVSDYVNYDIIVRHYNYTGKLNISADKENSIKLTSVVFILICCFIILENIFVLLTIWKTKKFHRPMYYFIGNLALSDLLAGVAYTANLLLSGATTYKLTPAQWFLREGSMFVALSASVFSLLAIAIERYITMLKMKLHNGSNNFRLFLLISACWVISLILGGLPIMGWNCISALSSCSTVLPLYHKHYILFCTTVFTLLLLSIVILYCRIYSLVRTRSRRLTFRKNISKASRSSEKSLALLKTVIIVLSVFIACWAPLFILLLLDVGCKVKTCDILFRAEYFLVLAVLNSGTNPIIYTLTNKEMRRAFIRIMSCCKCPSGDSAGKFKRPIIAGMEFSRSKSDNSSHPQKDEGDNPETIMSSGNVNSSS
For assay [3], the target named is Receptor-interacting serine/threonine-protein kinase 2 (Homo sapiens) (UniProt O43353). Description: NOD2-RIPK2 binding disruptors, retest, confirmation, fluorescence, CHO cells, BLA complementation, triplicate (AID 624370;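 active = mean inhibition across replicates above a set limit taken from the earlier primary screen, cut at about 21% in these data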;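 also: 0% = DMSO-only wells and the high end = clavulanate BLA-blocked wells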). The following applies: CCF4 FRET, at 4.98 µM, stronger effect = higher value.
Chain of Receptor-interacting serine/threonine-protein kinase 2 (Homo sapiens) (O43353 whole entry, looked up): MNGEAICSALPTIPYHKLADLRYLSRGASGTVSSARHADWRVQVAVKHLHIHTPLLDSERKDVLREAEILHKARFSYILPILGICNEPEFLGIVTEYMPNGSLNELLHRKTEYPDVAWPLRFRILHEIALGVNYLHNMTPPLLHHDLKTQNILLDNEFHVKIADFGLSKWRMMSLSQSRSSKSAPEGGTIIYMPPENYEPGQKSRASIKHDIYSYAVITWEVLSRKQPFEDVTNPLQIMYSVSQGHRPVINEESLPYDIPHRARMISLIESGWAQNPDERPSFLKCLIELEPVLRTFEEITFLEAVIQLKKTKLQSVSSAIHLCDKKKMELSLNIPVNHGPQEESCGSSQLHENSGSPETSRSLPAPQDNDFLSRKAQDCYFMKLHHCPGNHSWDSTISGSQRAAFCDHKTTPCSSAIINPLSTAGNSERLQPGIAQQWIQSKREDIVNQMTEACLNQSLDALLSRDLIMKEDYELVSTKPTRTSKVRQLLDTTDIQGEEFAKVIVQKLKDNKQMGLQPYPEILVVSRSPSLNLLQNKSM
Assay [4] can be described thus: beta-lactamase reporter inhibitors in CHO cells, confirmation, artefact control for NOD2-RIPK2 interaction inhibitor project, cell-based, CHO-K1 CMV-bla, CCF4 FRET, fluorescence (AID 624371;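 active = mean inhibition above the low-control mean inhibition plus three low-control SD, cut at about 11% in these data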;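 also: 0% = DMSO only wells and 100% = clavulanate high control wells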). Conditions: CCF4 FRET ratio, counterscreen, at 4.98 µM, stronger effect = higher value.
Assay [5] deals with Neuropeptide Y receptor type 2 (Homo sapiens) (UniProt P49146). Description: NPY-Y2 potentiators or agonists, confirmation, cell-based (AID 1539; in the data active = activation above about 33%). Conditions: cell-based NPY-Y2 potentiator/agonist assay; at 3.6 µM; stronger effect = higher value.
Chain of Neuropeptide Y receptor type 2 (Homo sapiens) (P49146 whole entry, looked up): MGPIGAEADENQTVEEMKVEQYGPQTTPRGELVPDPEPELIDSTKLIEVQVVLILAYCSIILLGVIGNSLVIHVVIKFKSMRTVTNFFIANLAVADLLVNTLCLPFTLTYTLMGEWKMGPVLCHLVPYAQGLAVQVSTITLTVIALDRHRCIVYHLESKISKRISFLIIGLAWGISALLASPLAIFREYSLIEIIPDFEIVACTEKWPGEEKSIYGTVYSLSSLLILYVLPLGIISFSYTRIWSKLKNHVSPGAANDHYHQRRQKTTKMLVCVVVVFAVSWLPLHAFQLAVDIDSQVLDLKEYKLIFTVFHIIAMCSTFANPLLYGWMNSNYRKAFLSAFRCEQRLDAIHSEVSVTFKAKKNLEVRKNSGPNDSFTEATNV
Assay [6] deals with Neuropeptide Y receptor type 1 (Homo sapiens) (UniProt P25929). Description: NPY-Y1 potentiators or agonists, counter-screen for NPY-Y2 potentiator project, cell-based, fluorescence (AID 1651; in the data active = activation above about 45%;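 also: cells stimulated with submaximal NPY then isoproterenol with phosphodiesterase inhibitor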). Conditions: Y1 HEK293-CNG cells, membrane potential fluorescence; at 3.6 µM; stronger effect = higher value.
Chain of Neuropeptide Y receptor type 1 (Homo sapiens) (P25929 whole entry, looked up): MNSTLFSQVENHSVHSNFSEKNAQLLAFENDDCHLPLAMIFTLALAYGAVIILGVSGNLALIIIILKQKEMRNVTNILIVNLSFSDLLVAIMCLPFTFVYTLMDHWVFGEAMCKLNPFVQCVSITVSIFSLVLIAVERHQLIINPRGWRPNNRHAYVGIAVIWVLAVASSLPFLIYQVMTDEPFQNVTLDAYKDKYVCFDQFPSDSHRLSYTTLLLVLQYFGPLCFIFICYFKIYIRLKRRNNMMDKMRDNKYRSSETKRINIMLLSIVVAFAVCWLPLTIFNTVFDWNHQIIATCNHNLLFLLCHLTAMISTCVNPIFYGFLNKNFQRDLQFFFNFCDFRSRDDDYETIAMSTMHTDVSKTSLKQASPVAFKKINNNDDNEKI
For assay [7] the target is unchanged. Description: NPY-Y1 direct agonists, selectivity assay for NPY-Y2 potentiator project, cell-based, fluorescence (AID 1702;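 active = activation above the mean of DMSO-only control wells plus 3 SD, cut at about 18% in these data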;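 also: cells stimulated with 1 µM isoproterenol plus the PDE inhibitor Ro 20-1724; 0% = isoproterenol with DMSO and no NPY and 100% = 40 nM NPY; Y1 agonists lower the membrane potential dye signal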). The following applies: HEK293 Y1-CNGC, membrane potential fluorescence, agonism; at 3.6 µM; stronger effect = higher value.
A short description of assay [8]: CNGC cAMP sensor activity inhibitors, counter-screen for NPY-Y2 potentiator project, cell-based, HEK293-CNG parental, membrane potential fluorescence (AID 1703;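 active = inhibition above the control-well mean plus 3 SD of those wells, cut at about 22% in these data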;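 also: 0% = DMSO with isoproterenol and 100% = DMSO without isoproterenol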). Conditions: isoproterenol cAMP, at 3.6 µM, stronger effect = higher value.
For assay [9], the target named is Neuropeptide Y receptor type 2 (Homo sapiens) (UniProt P49146). Description: NPY-Y2 direct agonists, counter-screen for NPY-Y2 potentiator project, cell-based, fluorescence (AID 1710;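 active = activation above the mean of solvent-only control wells plus 3 SD, cut at about 10% in these data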;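 also: cells stimulated by isoproterenol with no NPY added so direct agonism is tested; 0% = DMSO with isoproterenol alone and 100% = NPY at EC100 plus isoproterenol; agonism lowers probe fluorescence through less cAMP and CNG channel opening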). Conditions: HEK293 Y2/CNGC cells, membrane potential fluorescence, agonist mode; at 3.6 µM; stronger effect = higher value.
Assay [10] in a line: KLF5 expression inhibitors, confirmation, DLD-1 cells, luminescence (AID 1834;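 active = inhibition above a set limit taken from the earlier primary screen, cut at about 63% in these data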;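 also: 0% = DMSO wells and 100% = LY294002 at 200 µM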). Conditions: DLD-1 KLF5 promoter firefly luciferase reporter, at 4 µM, stronger effect = higher value. Background: A reporter such as luciferase makes a cellular process visible.
Assay [11] can be described thus: cytotoxicity in rat IEC-6 cells, cytotoxicity control for KLF5 inhibitor project, cell-based, luminescence, triplicate (AID 1905).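 Also: cells exposed to compounds for 48 hours before viability read.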 Conditions: IEC-6 rat intestinal cells, viability luminescence; at 4 µM; stronger effect = higher value.
A short description of assay [12]: growth loss of phage-infected E. coli expressing H. pylori AddAB, confirmation, AddAB inhibitor project, absorbance, E. coli V3065, T4 phage, triplicate (AID 488942;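 active = mean inhibition above a set limit taken from the earlier primary screen, cut at about 13% in these data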;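 also: higher means less bacterial growth since AddAB block lets phage replicate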). Conditions: OD, at 11.9 µM, stronger effect = higher value, T4 phage with gene 2 nonsense mutations.
Assay [13] can be described thus: growth loss of RecBCD+ E. coli with mutant T4 phage, counter-screen for AddAB inhibitor project, absorbance, V66 E. coli (AID 488955;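 active = mean inhibition above the mean of solvent-only control wells plus 3 SD, cut at about 4% in these data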;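 also: optical density read after an 18 h incubation at 37 °C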). The following applies: OD growth, at 11.9 µM, stronger effect = higher value.
Assay [14] in a line: bacterial viability inhibition counter-screen, confirmation, counter-screen for AddAB inhibitor project, absorbance (AID 488956; in the data active = inhibition above about 25%). Conditions: absorbance (AddAB counterscreen), at 11.9 µM, stronger effect = higher value.
For assay [15], the target named is Photoreceptor-specific nuclear receptor (Homo sapiens) (UniProt Q9Y5X4). Description: NR2E3 agonist confirmation in cells, cell-based, luminescence, CHO-S two-hybrid (AID 624378;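 active = average inhibition above a cutoff equal to the mean inhibition of all tested compounds plus one SD, cut at about 70% in these data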;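 also: 0% = DMSO in NR2E3 cells and 100% = DMSO in cells lacking NR2E3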). Conditions: CHO-S mammalian two-hybrid NR2E3-NCOR, luciferase luminescence; at 3.98 µM; stronger effect = higher value.
Chain of Photoreceptor-specific nuclear receptor (Homo sapiens) (Q9Y5X4 whole entry, looked up, the tested form may be a part): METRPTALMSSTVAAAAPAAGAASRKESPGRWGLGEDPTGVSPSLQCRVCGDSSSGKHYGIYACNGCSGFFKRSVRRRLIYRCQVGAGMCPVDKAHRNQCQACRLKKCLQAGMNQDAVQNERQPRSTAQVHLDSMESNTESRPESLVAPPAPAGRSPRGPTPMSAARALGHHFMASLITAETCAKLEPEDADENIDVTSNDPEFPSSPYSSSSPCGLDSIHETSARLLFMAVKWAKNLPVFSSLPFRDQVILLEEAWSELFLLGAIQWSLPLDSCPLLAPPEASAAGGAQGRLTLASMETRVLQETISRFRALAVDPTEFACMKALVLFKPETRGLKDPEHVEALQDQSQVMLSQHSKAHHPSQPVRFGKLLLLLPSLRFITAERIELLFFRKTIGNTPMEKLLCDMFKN
Assay [16] in a line: GAL4-VP16 reporter modulators, confirmation, counter-screen for NR2E3 agonist project, cell-based, luminescence, CHO-S, high throughput (AID 624379;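 active = mean inhibition above a cutoff equal to the average over all tested compounds plus one standard deviation, cut at about 70% in these data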;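 also: luciferase from a UAS reporter driven by GAL4-VP16 transactivation; 0% = DMSO with VP16-transfected cells and 100% = DMSO with cells lacking VP16; higher means less reporter light so more repression of VP16 activity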). Conditions: CHO-S GAL4-VP16 luciferase reporter, at 3.98 µM, stronger effect = higher value.
Assay [17] in a line: growth loss of phage-infected RecBCD+ E. coli, confirmation, RecBCD inhibitor project, absorbance, E. coli V66, T4 gene 2 phage (AID 651982;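 active = mean inhibition over triplicates exceeding the hit threshold derived in the original primary screen, cut at about 11% in these data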). Conditions: E. coli V66 + T4 2- phage, growth OD; at 11.9 µM; stronger effect = higher value.
The nature of assay [18]: E. coli viability inhibition, counter-screen for RecBCD inhibitor project, absorbance, high throughput (AID 651983; in the data active = inhibition above about 20%;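 also: E. coli strain V66 grown with compound alone and no phage infection; 0% = bacteria with DMSO vehicle only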). The following applies: absorbance (OD) growth, at 11.9 µM, stronger effect = higher value.
Assay [19] can be described thus: growth loss of phage-infected AddAB-carrying E. coli, confirmation, counter-screen for RecBCD inhibitor project, absorbance, E. coli V3065, T4 phage (AID 651984;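 active = mean inhibition above the solvent-only control wells' mean plus 3 SD, cut at about 22% in these data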;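 also: higher means less bacterial growth from phage killing when AddAB is blocked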). The following applies: E. coli expressing H. pylori AddAB + T4 phage, OD growth; at 11.9 µM; stronger effect = higher value; gene 2 mutant T4, recBCD-deleted host.
The target of assay [20] is Bcl-2-like protein 1 (Homo sapiens) (UniProt Q07817). The experiment in a line: Bcl-xL inhibitors blocking Bim BH3 binding, confirmation, counter-screen for MCL1 inhibitor project, biochemical, fluorescence polarization (AID 2166;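 active = inhibition above a cutoff equal to the mean inhibition of all tested compounds plus 3 SD, cut at about 30% in these data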). Conditions: GST-Bcl-xL / FITC-Bim BH3 peptide FP binding; at 10.9 µM; stronger effect = higher value.
Chain of Bcl-2-like protein 1 (Homo sapiens) (Q07817 whole entry, looked up): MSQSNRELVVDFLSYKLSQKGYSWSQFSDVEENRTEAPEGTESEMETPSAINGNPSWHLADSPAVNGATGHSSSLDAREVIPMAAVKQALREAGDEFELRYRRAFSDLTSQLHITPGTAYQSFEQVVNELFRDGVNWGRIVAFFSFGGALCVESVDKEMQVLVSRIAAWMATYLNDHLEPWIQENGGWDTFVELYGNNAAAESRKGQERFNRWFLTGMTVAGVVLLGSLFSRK
Assay [21] addresses Induced myeloid leukemia cell differentiation protein Mcl-1 (Homo sapiens) (UniProt Q07820). Description: inhibitors of MCL1 binding to BIM-BH3, confirmation, biochemical, fluorescence polarization, triplicate (AID 2168;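 active = inhibition above the average of all tested compounds plus 3 SD, cut at about 40% in these data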;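 also: 0% = DMSO wells and 100% = unlabeled Bim-BH3 control peptide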). Conditions: GST-MCL1 / FITC-Bim-BH3 fluorescence polarization; at 10.9 µM; stronger effect = higher value. A general note: Polarisation of emitted light reports the rotation of a fluorescent probe.

Structures are written as SMILES. Some of the results follow. Unmarked numbers belong to inactive results. The source made the active and inactive calls. Rule as the data show it, unless noted: active = inhibition above about 23%; inactive = the rest.

Chain of Sphingosine 1-phosphate receptor 4 (Homo sapiens) (O95977 whole entry, looked up): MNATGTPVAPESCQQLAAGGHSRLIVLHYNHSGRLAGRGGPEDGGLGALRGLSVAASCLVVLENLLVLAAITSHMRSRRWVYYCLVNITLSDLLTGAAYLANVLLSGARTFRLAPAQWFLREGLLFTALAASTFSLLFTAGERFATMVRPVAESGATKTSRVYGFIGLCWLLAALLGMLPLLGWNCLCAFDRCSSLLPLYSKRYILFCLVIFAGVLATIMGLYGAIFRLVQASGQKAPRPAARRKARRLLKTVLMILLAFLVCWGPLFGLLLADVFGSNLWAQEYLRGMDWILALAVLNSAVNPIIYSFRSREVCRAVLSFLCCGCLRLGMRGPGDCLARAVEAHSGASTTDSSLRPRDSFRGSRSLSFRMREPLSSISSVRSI
Chain of Induced myeloid leukemia cell differentiation protein Mcl-1 (Homo sapiens) (Q07820 whole entry, looked up): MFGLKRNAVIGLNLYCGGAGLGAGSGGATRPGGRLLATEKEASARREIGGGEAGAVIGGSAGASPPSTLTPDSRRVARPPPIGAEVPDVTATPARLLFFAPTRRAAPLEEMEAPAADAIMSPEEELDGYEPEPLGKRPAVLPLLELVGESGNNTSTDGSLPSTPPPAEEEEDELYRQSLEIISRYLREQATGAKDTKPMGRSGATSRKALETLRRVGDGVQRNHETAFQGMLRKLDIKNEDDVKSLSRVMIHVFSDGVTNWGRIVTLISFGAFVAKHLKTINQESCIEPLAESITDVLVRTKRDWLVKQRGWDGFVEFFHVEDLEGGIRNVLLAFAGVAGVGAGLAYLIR

What is called inhibition is the relative decrease from the control value, in per cent. With `O=C1C=C(c2ccc(Cl)cc2)C(=O)N1Nc1ccccc1`, the inhibition in [1] is 119% (active); in assay [2], 63% (active); in assay [3], 90.3% (active); in [4], 14.8% (active).
As for `COc1ccc2nc(NC(=O)NC3CCCCC3)sc2c1`, the activation in assay [5] is 40.8% (active); in [6] it was 66.1% (active); in assay [7] it was 72.5% (active); in assay [9] it was 53.9% (active). Further, in assay [8], the inhibition was 56.1% (active).
As to `O=c1cc(-c2ccccc2)[nH]c2cc(F)ccc12`, the results for the inhibition in [10] and in [11] were 77.9% (active) and 59.3% (active), respectively.
Regarding `COc1cccc(/C=N/Nc2ncc(C(F)(F)F)cc2Cl)c1O`, the inhibition in assay [10] was 99.8% (active); in assay [11], 0.75%; in [12], 12.9% (active); in assay [13], 16.2% (active); in assay [14] it was 16.3%; in assay [15], 83% (active). Also, the inhibition in assay [16] was 75.5% (active); in assay [17], 7.89%; in assay [18], 9.3%; in [19] it was 12.8%.
For `CC(Nc1ccccc1)c1cccnc1` (configuration not stated), the activation is 2.4% in [5], -7.91% in [6], -5.76% in [7] and 17.8% (active) in [9]. For the same compound, in assay [8], the inhibition is 2.7%.
Turning to `CCOc1ccccc1NC(=O)Cn1nnc(C(=O)NCc2cccs2)c1N`, the inhibition in assay [10] was 83.1% (active); in assay [11], 58.1% (active).
In the case of `CN(Cc1ccccc1)C(=O)CCNC(=O)Cn1cnc2ccccc2c1=O`, the activation in assay [5] was 11.1%; in [6] it was 33.4%; in assay [7] it was 11.4%; in assay [9], 18.3% (active). Moreover, the inhibition in [8] is 11.2%.
Consider `CCNC(=O)CCc1nc(-c2ccc(C(C)(C)C)cc2)no1`, for which the inhibition was 56% in assay [10], -2.69% in [11], 73.5% (active) in assay [15] and 77.8% (active) in [16].
Consider `COc1ccccc1C1C2=C(COC2=O)Nc2cc3c(cc21)OCO3` (configuration not stated), for which the figures for the inhibition in assay [10] and in [11] were 88.1% (active) and 82.9% (active), respectively.
For `CCOC(=O)c1sc(NC(=O)c2sc(C)nc2C)nc1C` the same measures were 69.3% (active) and 2.65%.
For `CC(=O)c1ccc(Oc2cc(C)nc(-n3nc(C)cc3C)n2)cc1` the same measures were 63.5% (active) and 57.9% (active).
With `CNc1ccc(SC#N)cc1`, the results for the inhibition in [1] and in assay [2] were 8.17% and -1.31%, respectively.
With `Cc1ccc(/C=N/NC(=O)COc2ccccc2-c2ccccc2)cc1`, the inhibition is 85.4% (active) in assay [10], 74.2% (active) in assay [11], -0.45% in assay [20] and -3.63% in [21].
Consider `CCn1c(SCC(=O)Nc2nccs2)nnc1-c1ccncc1`, for which the figures for the inhibition in assay [10] and in [11] were 3.83% and 8.72%, respectively.
With `CCc1c(C)nc2cc(-c3cccs3)[nH]n2c1=O`, the inhibition in assay [1] is 5.18%; in assay [2], 12.8%.
As for `CSc1nc(N(C)NC(=O)c2cccc(C)c2)c2ccccc2n1`, the inhibition was 88.7% (active) in [10] and 73.4% (active) in assay [11].
In the same order, the values of `COc1ccc(Nc2cc(C)nc(-n3nc(C)cc3C)n2)cc1` are 78.8% (active) and 60.9% (active).
